The test is described as follows: cytotoxicity in LNCaP prostate cells – cell-based, cell event count, single point, cytotoxicity control for prostate differentiation activator project, confirmation (AID 1076).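 Further: counts scatter-gated live cells after medium removal discards detached dead cells.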 The settings on record: LNCaP cell loss, flow cytometry event count, 4 d, stronger effect = lower value. For orientation: A flow cytometer gives signals particle by particle.

The source made the active and inactive calls.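 How the source made its calls: active means cell event count below 40, meaning activity score above 60 where score is 100 minus count; inactive means the rest.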

This passage reports cell event count results from PubChem BioAssay AID1076 (NMMLSC, 2008).

`O=C(CCCCCn1c(=O)[nH]c2ccccc2c1=O)NCCCN1CCN(c2ccccc2F)CC1`: the cell event count is 18 (inactive) (at 100 µM) and 336 (event count, at 10 µM).

`O=c1cc(N2CCN(c3ccc(F)cc3)CC2)[nH]c(=O)n1C1CCCCC1`: the cell event count by setting is: (at 100 µM) 173 (inactive); (event count, at 10 µM) 318.

`Cc1oc(-c2ccc(Cl)cc2)nc1CN1CCCC(C(=O)NCc2ccco2)C1` (centres undefined): the cell event count (at 100 µM) was 27 (inactive) and the cell event count (event count, at 10 µM) is 248.

On to `CCn1c(C(=O)NCCCN2CCc3ccccc3C2)cc2sccc21`, for which the cell event count is 16 (inactive) (at 100 µM) and 380 (event count, at 10 µM).

As to `CCOC(=O)N1CCC(NC(=O)c2cc3c(-c4ccc(Cl)cc4)nn(C)c3s2)CC1`, the cell event count (at 100 µM) was 342 (inactive) and the cell event count (event count, at 10 µM) worked out at 118.

In the case of `O=C(CN1CCN(Cc2ccc3c(c2)OCO3)CC1)N1CCc2[nH]c3ccc(F)cc3c2C1`, the cell event count is, setting by setting: (at 100 µM) 24 (inactive); (event count, at 10 µM) 234.

Take `O=C(CN1CCC(n2nnc3cc(F)ccc32)CC1)Nc1ccc2c(c1)CCC2`: the cell event count was 210 (inactive) (at 100 µM) and 466 (event count, at 10 µM).

Turning to `Cc1oc(-c2cccc(Cl)c2)nc1CN1CCC(C(=O)NCCCN2CCCC2=O)CC1`, the cell event count is, setting by setting: (at 100 µM) 166 (inactive); (event count, at 10 µM) 190.

`CCCCOC(=O)Nc1cc(C(=O)OC)ccc1C(=O)OC`: the cell event count reads like this: (at 100 µM) 143 (inactive); (event count, at 10 µM) 206.

For `CC(C)n1c(=S)[nH]c2c1c(=O)[nH]c(=O)n2C`, the cell event count reads like this: (at 100 µM) 221 (inactive); (event count, at 10 µM) 146.

Turning to `CCSc1nnc(Cn2c(=O)sc3ccccc32)n1-c1ccccc1C`, the cell event count is 249 (inactive) (at 100 µM) and 171 (event count, at 10 µM).

Turning to `COc1ccc2cc3cc(C(=O)Nc4ccccc4N4CCN(C)CC4)oc3nc2c1`, the cell event count runs as follows: (at 100 µM) 41 (inactive); (event count, at 10 µM) 334.

For the compound `CCOC(=O)N1CCC(NC(=O)c2cc3c(-c4cccc(OC)c4)nn(C)c3s2)CC1`, the cell event count is, setting by setting: (at 100 µM) 142 (inactive); (event count, at 10 µM) 300.

As for `COc1ccc2c(c1OC)C(=O)N(C(C)C(=O)O)C2=O` (centres undefined), the cell event count reads like this: (at 100 µM) 56 (inactive); (event count, at 10 µM) 53.5.

As for `COc1ccc2cc3c(N)nn(C(=O)Cc4ccccc4OC)c3nc2c1`, the cell event count reads like this: (at 100 µM) 20 (inactive); (event count, at 10 µM) 287.

For the compound `C=CCn1cc(C(=O)N2CCN(C)CC2)c(=O)c2cc(S(=O)(=O)N3CCCC3)ccc21`, the cell event count (at 100 µM) is 168 (inactive) and the cell event count (event count, at 10 µM) stood at 118.

Take `Cc1ccc2c(c1)NC(=O)C(CC(=O)NCCCN1CCN(c3cc(C)ccc3C)CC1)O2` (centres undefined): the cell event count is, setting by setting: (at 100 µM) 113 (inactive); (event count, at 10 µM) 152.

Turning to `CCOc1ccc(-c2cc(C(=O)NCCCN3CCN(CC)CC3)c3ccccc3n2)cc1`, the cell event count by setting is: (at 100 µM) 39 (inactive); (event count, at 10 µM) 156.

As to `CCn1c(=O)cc(SCC(=O)NCCCN2CCN(c3ccccc3F)CC2)c2ccccc21`, the cell event count by setting is: (at 100 µM) 6 (inactive); (event count, at 10 µM) 338.

For `COC(=O)c1[nH]c2c(c1C)C(=O)CCC2`, the cell event count is 387 (inactive) (at 100 µM) and 252 (event count, at 10 µM).

Turning to `Cc1ccccc1CS(=O)(=O)CCC(=O)NCCCN1CCN(c2ccccc2F)CC1`, the cell event count (at 100 µM) was 108 (inactive) and the cell event count (event count, at 10 µM) was 71.

Turning to `CCC(C)NC(=O)c1cn(C)c(=O)c2cc(OC)c(OC)cc12` (centres undefined), the cell event count (at 100 µM) is 386 (inactive) and the cell event count (event count, at 10 µM) turned out to be 302.

On to `CCOC(=O)c1ccc(NC(=O)Nc2ccc3c4c(cccc24)C(=O)N3CC)cc1`, for which the cell event count by setting is: (at 100 µM) 70 (inactive); (event count, at 10 µM) 254.

Regarding `CCCS(=O)(=O)N1CCCC(C(=O)NCCCN2CCN(c3ccccc3F)CC2)C1` (centres undefined), the cell event count is 110 (inactive) (at 100 µM) and 168 (event count, at 10 µM).

Take `CCS(=O)(=O)N1CCC(C(=O)NCCCN2CCN(c3ccccc3F)CC2)CC1`: the cell event count was 135 (inactive) (at 100 µM) and 70.5 (event count, at 10 µM).

Take `Cc1oc(-c2cccc(Cl)c2)nc1CN1CCC(C(=O)NCC2CCCO2)CC1` (centres undefined): the cell event count (at 100 µM) was 174 (inactive) and the cell event count (event count, at 10 µM) is 165.

As for `Cn1nc(-c2ccc(Cl)cc2)c2cc(C(=O)NCCN3CCOCC3)sc21`, the cell event count reads like this: (at 100 µM) 10 (inactive); (event count, at 10 µM) 136.

Turning to `COc1ccc(-n2nnnc2SCC(=O)c2ccc(O)c(O)c2)cc1`, the cell event count runs as follows: (at 100 µM) 9 (inactive); (event count, at 10 µM) 205.

`N=c1c(C(=O)NC2CCCC2)cc2c(=O)n3ccccc3nc2n1C1CCCC1`: the cell event count is, setting by setting: (at 100 µM) 12 (active); (event count, at 10 µM) 55.

As to `Cc1oc(-c2ccccc2F)nc1CN1CCC(C(=O)NC2CC2)CC1`, the cell event count runs as follows: (at 100 µM) 363 (inactive); (event count, at 10 µM) 496.

Consider `O=C(NCCCN1CCN(c2ccccc2F)CC1)C1CCN(S(=O)(=O)N2CCOCC2)CC1`, for which the cell event count is, setting by setting: (at 100 µM) 156 (inactive); (event count, at 10 µM) 108.

In the case of `Cc1oc(-c2cccc(Cl)c2)nc1CN1CCCC(C(=O)NCc2ccco2)C1` (centres undefined), the cell event count was 10 (inactive) (at 100 µM) and 146 (event count, at 10 µM).

As to `Cc1ccc(Oc2ccc(S(=O)(=O)N3CCOCC3)cc2C(N)=O)c(-n2nc3ccccc3n2)c1`, the cell event count (at 100 µM) was 5 (inactive) and the cell event count (event count, at 10 µM) was 126.

In the case of `Nc1ccccc1NC(=O)c1ccccc1N`, the cell event count (at 100 µM) is 236 (inactive) and the cell event count (event count, at 10 µM) turned out to be 313.

Regarding `CCc1ccc(-c2nc(CN3CCC(C(=O)NCCN(CC)c4ccccc4)CC3)c(C)o2)cc1`, the cell event count runs as follows: (at 100 µM) 6 (inactive); (event count, at 10 µM) 150.

In the case of `Cn1c(=O)[nH]c(=O)c2c1nc(Br)n2CCCSc1nc2ccccc2o1`, the cell event count (at 100 µM) was 8 (inactive) and the cell event count (event count, at 10 µM) was determined as 96.

For `CCOC(=O)N1CCN(S(=O)(=O)c2ccc(C(=O)Nc3nc4ccccc4s3)cc2)CC1`, the cell event count by setting is: (at 100 µM) 145 (inactive); (event count, at 10 µM) 172.
